# In all, about 640,000 compounds went through this assay and about 9,300 (1.5%) were called active. This excerpt belongs to a sample that is enriched for actives. A number with no mark means an inactive call. Rule as the data show it: active = inhibition above about 32%; inactive = the rest.
# Assay: TEAD-YAP interaction inhibition, primary screen, TEAD-YAP interaction inhibitor project, luminescence, HEK-TIYL cells (AID 1259422);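 also: 0% = median of test compound wells and 100% = reference inhibitor wells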
# Settings: TEAD-Gal4/YAP UAS-luciferase luminescence, at 9.12 µM, hits give high values
row,Compound,inhibition
1,O=C(CC1(O)C(=O)Nc2c(C(F)(F)F)cccc21)c1ccc(Cl)s1 (stereo not given),-1.56%
2,Cc1ccc(C)c(C(=O)Nc2ccc3c(c2)N(S(=O)(=O)c2ccc(F)cc2)CCC3)c1,-2.68%
3,N#Cc1ccc(OCC(=O)Nc2ccc3c(c2)C(=O)c2ccccc2C3=O)cc1,-21.1%
4,COc1ccc(NC(=O)C(C)Oc2cc(C)cc(C)c2)cc1 (stereo not given),15.9%
5,S=C(S)NCCc1c[nH]c2ccccc12,10.8%
6,CN(C)c1ccc(-c2nc3ccc(C(=O)O)cc3s2)cc1,96.5% (active)
7,COc1cccc(/C=N/NC(=O)c2cc(O)cc(O)c2)c1O,20.7%
8,O=C(Cn1cnc2ccccc2c1=O)NCc1ccccc1,2.51%
9,O=C(CSCC(=O)Nc1ccc2ccccc2c1)NCC1CCCO1 (stereo not given),-13.5%
10,CCOc1ccc(C(C)NC(=O)Cc2ccccc2)cc1 (stereo not given),13.1%
11,O=c1c2c(nc3n1CCCCC3)sc1c(O)cccc12,92.2% (active)
12,CCN(CC)C(=O)C1CCCN(c2nc(Nc3ccc(NC(C)=O)cc3)c3ncn(-c4ccsc4)c3n2)C1 (stereo not given),24.3%
13,CN(C)S(=O)(=O)c1ccc(NC(=O)COC(=O)c2ccc(NC(N)=O)cc2)cc1,-1.47%
14,CCc1ccccc1N1C(=O)NC(=O)/C(=C\c2cc(C)n(-c3cccnc3)c2C)C1=O,-3.42%
15,COc1cc(Nc2nc(Nc3cc(OC)c(OC)c(OC)c3)c3[nH]cnc3n2)cc(OC)c1OC,8.81%
16,Oc1ccc(-c2cnc3ccc(NC4CCOCC4)nn23)cc1,-2.21%
17,COc1ccc(Cl)cc1S(=O)(=O)N1CCN(CC(=O)Nc2ccc(C(N)=O)cc2)CC1,3.37%
18,CNC(=O)COC(=O)c1c(Cl)cccc1Cl,-0.51%
19,COc1ccccc1NS(=O)(=O)c1ccc(Cl)c(C(=O)Nc2ccccc2C)c1,0.37%
20,CC(C)(C)c1ccc(CSc2nc3ccc(NC(=O)c4ccccc4)cc3s2)cc1,2.44%
21,O=C(O)C(CCC(=O)N1CCOCC1)N1C(=O)c2ccccc2C1=O (stereo not given),-9.92%
22,Nc1c(C(=O)Nc2cccc(C(=O)O)c2)sc2nc3c(cc12)CCCCC3,-17.2%
23,CCOC(=O)C1=C(C)N=c2s/c(=C/c3cc(Br)c(N4CCOCC4)o3)c(=O)n2C1c1ccc(OC)cc1 (stereo not given),4.11%

row,Compound,inhibition
1,CCOc1ccc(NC(=O)c2ccc(Br)c(S(=O)(=O)N3CCCC3)c2)cc1,35.5% (active)
2,CC(C)c1nnc(NC(=O)CCN2C(=O)C3C4C=CC(C4)C3C2=O)s1 (stereo not given),-6.27%
3,CCOC(=O)C1=C(NC(=S)NC(=O)c2ccccc2)c2ccccc2CC1(CC)CC,51.5% (active)
4,Cc1cc(C)n2nc(SCC(=O)NCCCN3CCCC3=O)nc2n1,6.95%
5,Cc1cc(OC2CCN(C(=O)c3ccc4[nH]ncc4c3)CC2)ncc1Cl,6.71%
6,CCCOc1c(Cl)cc(/C=C/C(=O)O)cc1OC,4.32%
7,O=C(COC(=O)c1cc2ccccc2oc1=O)c1ccc(I)cc1,3.37%
8,CCOC(=O)c1cc([N+](=O)[O-])sc1NC(=O)c1cc(Cl)sc1Cl,1.62%
9,COc1ccccc1C1C2=C(COC2=O)Nc2cc3c(cc21)OCO3 (stereo not given),54% (active)
10,N#C/C(=C\c1cn(-c2ccccc2)nc1-c1ccc(Cl)cc1)C(N)=O,2.99%
11,COC(=O)COc1ccc(/C=C2/NC(=O)N(c3ccccc3)C2=O)cc1OC,11.3%
12,Cc1ccc(C2=Nc3ccccc3N=C(c3ccc(C(C)(C)C)cc3)C2)c(O)c1,38.6% (active)
13,Cc1cc(N2CCCC2)nc2ccc(NC(=S)NCC3CCCO3)cc12 (stereo not given),-6.91%
14,O=C(Cc1c(F)cccc1Cl)Nc1cc(C(=O)Nc2cccc(C(F)(F)F)c2)ccc1N1CC2CC(C1)c1cccc(=O)n1C2 (stereo not given),2.29%
15,Cc1cccc(NC(=O)/C=C/c2ccc(F)cc2)c1,34.1% (active)
16,O=C(c1cc(COc2ccc3ncccc3c2)on1)N1C[C@@H]2CCC[C@H]1C2,32.6% (active)
17,O=C(NC1CCCCC1)c1ccc(Cn2c(=S)[nH]c3cc4c(cc3c2=O)OCO4)cc1,-6.89%
18,CCN1C(=O)/C(=c2\sc3nc(-c4ccccc4)nn3c2=O)c2ccccc21,-17.8%
19,OCCNc1nc(Nc2ccc(N3CCOCC3)cc2)nc2c1ncn2-c1ccccc1,28.7%
20,Cc1cnc(Nc2ccc(C(F)(F)F)cc2)nc1Nc1ccccc1,11.3%
21,Cc1ccc(CC(=O)Nc2ncccn2)cc1,1.2%
22,CCCCSc1nc2sc3c(c2c(=O)n1-c1ccc(OC)cc1)CCCC3,-1.35%
23,CC(=O)c1cc(Cl)cc(Cl)c1O,-4.24%

row,Compound,inhibition
1,N#CC1(NS(=O)(=O)c2cc([N+](=O)[O-])ccc2Cl)CCCCC1,-2.76%
2,CN(CCC#N)C(=O)Cn1ncc2c1-c1ccccc1OC2,4.76%
3,CCOC(=O)c1c(NC(=O)C(C)Sc2nnc(CNC(=O)c3ccc(Cl)cc3Cl)n2C)sc2c1CCCC2 (stereo not given),5.37%
4,CCOc1ccc(C(=O)NCC(=O)OCC#N)cc1,0.54%
5,CC(=O)Nc1ccc(NC(=O)CCCc2nc(-c3ccc(C(C)(C)C)cc3)no2)cc1,68.3% (active)
6,COCCOC(=O)c1c(C)oc2ccc(NS(=O)(=O)c3ccc(Cl)cc3)cc12,-2.27%
7,c1ccc(CNc2nc3ccccc3n2CCOc2ccccc2)cc1,-21.7%
8,Cc1ccc(-c2nc3cc(C(C)C)ccc3o2)cc1N,80.7% (active)
9,Fc1ccc(Nc2ncnc3ccc(I)cc23)cc1,25.1%
10,c1ccc(-c2ncn[nH]2)c(Nc2ccnc(Nc3ccc(N4CCOCC4)cc3)c2)c1,44% (active)
11,COc1cccc(NC(=O)Cn2c3ccccc3c(=O)c3cc(Cl)ccc32)c1,1.55%
12,CC1=C(C(=O)Nc2ccc(Cl)cc2)C(c2c(Cl)cccc2Cl)NC(=O)N1 (stereo not given),37.4% (active)
13,CCCOc1ccc(Cc2c(Cl)nc(SC)nc2NC)cc1,35.1% (active)
14,CCOc1ccc(-c2n[nH]c3c2C(c2ccccc2OC)NC3=O)cc1 (stereo not given),18.1%
15,COc1ccc(CNc2nc(-c3ccccc3)nc3c2ncn3C(C)C)cc1,-3.1%
16,Cc1nc(Oc2cc3sc(C)nc3c3sccc23)c2c3c(sc2n1)CCCC3,4.62%
17,Cc1ccc2nc(NCCOCCO)c(/C=C3\SC(=S)N(C(C)C)C3=O)c(=O)n2c1,-4.15%
18,CCOC(=O)CC(=O)CSc1nc2c(sc(=S)n2-c2ccc(Cl)c(C)c2)c(=O)n1-c1ccccc1OC,0.42%
19,CC(C)NC(=O)Cn1nc2n(CC(=O)NC3CCCCC3C)c3ccccc3n2c1=O (stereo not given),1.58%
20,Cc1nn(C)c(C)c1NC(=O)c1c([N+](=O)[O-])cnn1C,4.42%
21,COC(=O)c1ccccc1NC(=O)C(=O)Nc1ccccc1C(=O)OC,-3.84%
22,CCOc1ccccc1NS(=O)(=O)c1ccc2c(c1)NC(=O)C(C)C(=O)N2 (stereo not given),-5.49%
23,NC(=O)c1ccc(-c2nc(NC3CC3)c3ncn(C4CCCCC4)c3n2)cc1,18%

row,Compound,inhibition
1,CCCNc1ccc2ncc(-c3cccc(OC)c3)n2n1,59.2% (active)
2,CCSCCOC(=O)C1=C(C)NC2=C(C(=O)CC(c3ccccc3)C2)C1c1ccccc1 (stereo not given),7.09%
3,Oc1ccc(Cl)cc1C1=Nc2ccccc2N=C(c2cccc(F)c2)C1,-24.4%
4,O=[N+]([O-])c1ccccc1S(=O)(=O)Nc1cccc2cccnc12,32.8% (active)
5,CN(C)CCNc1ccnc2c(-c3ccsc3)cnn12,-57.5%
6,CCc1nc2sc(C(c3ccc(F)cc3)N3CCCC3)c(O)n2n1 (stereo not given),-0.93%
7,Clc1ccc(-n2ncc3c(NC4CCCCC4)ncnc32)cc1,10.8%
8,CC(C)C(=O)NCC1CCC2(CCN(Cc3nc(-c4ccccc4)cs3)CC2)O1 (stereo not given),96.7% (active)
9,O=C(Nc1ccc2c3c(cccc13)CC2)c1cc([N+](=O)[O-])ccc1Br,59.8% (active)
10,COc1ccc(Cl)cc1C1=N/C(=C\c2coc3ccccc3c2=O)C(=O)O1,1.35%
11,COc1ccc(C2(C)SC(NC(C)=O)=NN2C(C)=O)cc1 (stereo not given),17.7%
12,CCOC(=O)c1cc(S(=O)(=O)NCc2ccc(Cl)cc2)cn1C,2.16%
13,O=C(N/N=C/c1ccc([N+](=O)[O-])o1)c1cccc(F)c1,-23.7%
14,Cc1ccc2nc3[nH]c4ccccc4c3nc2c1,35% (active)
15,CC(C)Cn1c(-c2ccccc2)c[nH]c1=S,4.66%
16,O=C(Nc1cc(F)cc(F)c1)c1cccs1,-5.52%
17,O=C(CCCn1c(=S)[nH]c2ccccc2c1=O)Nc1ccc(F)c(Cl)c1,-21.7%
18,O=C(Nc1cccc(O)c1)c1ccc(C(=O)c2ccccc2)o1,56.8% (active)
19,CN(C(=O)Cn1nc2c3ccccc3nc(C3CC3)n2c1=O)C1CCCCC1,-4.4%
20,Cc1ccc(Nc2cc(C(=O)O)c3ccccc3n2)cc1,-9.91%
21,COc1cccc2cc(-c3nc(-c4ccc(C)cc4C)cs3)c(=O)oc12,1.78%

# — PubChem BioAssay AID1259422 (The Scripps Research Institute Molecular Screening Center, 2018)
